Data on ten compounds can be found in PubChem BioAssay (EPA / NIEHS).

A short description of test [1]: Tanguay_ZF_120hpf_JAW_legacy: (Legacy) Oregon State University Tanguay Lab 120 Hour Post-fertilization zebrafish Assay for Jaw Malformation (AID 2283638).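 As to AC50: active means more embryos with jaw malformation than DMSO controls.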 Put shortly: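 Binary jaw-malformation call at 120 hpf by brightfield microscopy. Embryos (Tropical 5D strain, chorion removed at 4 hpf) were dosed statically at 6 hpf, one per well, at 28C with 0.64% DMSO. Embryos that died were not scored.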

A short description of test [2]: Tanguay_ZF_120hpf_OTIC_legacy: (Legacy) Oregon State University Tanguay Lab 120 Hour Post-fertilization zebrafish Assay for Otic Vesicle Malformation (AID 2283639). In outline: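 Binary scoring of otic vesicle defects at 120 hpf in zebrafish (Tropical 5D) held under static exposure at 28C, sealed and shaded, with final DMSO 0.64%. Embryos dying by 24 or 120 hpf excluded; fitted positively against DMSO.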

Test [3] in a line: Tanguay_ZF_120hpf_PE_legacy: (Legacy) Oregon State University Tanguay Lab 120 Hour Post-fertilization zebrafish Assay for Pericardial Edema (AID 2283640).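 As to AC50: potency for increased incidence of pericardial edema versus DMSO baseline.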 In outline:
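Scoring was binary, by brightfield microscopy at 120 hpf, and skipped where mortality occurred. Wild-type embryos were kept under sealed, foil-covered static exposure at 28C in 0.64% (vol/vol) DMSO.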

A short description of test [4]: Tanguay_ZF_120hpf_CFIN_legacy: (Legacy) Oregon State University Tanguay Lab 120 Hour Post-fertilization zebrafish Assay for Caudal Fin Malformation (AID 2283649). Put shortly:
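Binary brightfield scoring of caudal fin defects at 120 hpf after static, light-shielded exposure at 28C from 6 hpf. Tropical 5D embryos, chorion removed with pronase at 4 hpf, final DMSO 0.64%.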

Test [5] in a line: Tanguay_ZF_120hpf_PIG_legacy: (Legacy) Oregon State University Tanguay Lab 120 Hour Post-fertilization zebrafish Assay for Pigmentation Malformation (AID 2283650). Put shortly: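 Brightfield scoring of pigmentation malformation at 120 hpf, recorded as binary present/absent per larva. Exposure: dechorionated 5D wild-type embryos, one per well, static from 6 hpf at 28C, final DMSO 0.64% (vol/vol). Dead embryos not scored.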

Test [6] can be described thus: Tanguay_ZF_120hpf_CIRC_legacy: (Legacy) Oregon State University Tanguay Lab 120 Hour Post-fertilization zebrafish Assay for Circulatory Malformation (AID 2283651). In outline: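 Binary circulatory malformation call at 120 hpf by brightfield imaging of zebrafish larvae; chorion removed at 4 hpf, static exposure from 6 hpf in sealed dark plates at 28C, final DMSO 0.64%; non-mortality endpoints skipped if embryo died.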

Test [7] can be described thus: Tanguay_ZF_120hpf_SWIM_legacy: (Legacy) Oregon State University Tanguay Lab 120 Hour Post-fertilization zebrafish Assay for Swim Bladder Malformation (AID 2283654).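 Also: swim bladder malformation in each larva scored yes or no under brightfield.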 In outline: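 Tropical 5D embryos dechorionated at 4 hpf; 1 embryo/well from 6 hpf; static, sealed, dark exposure at 28C until 120 hpf; final DMSO 0.64%; 5uM trimethyltin chloride positive control; swim bladder defect recorded yes/no; dead embryos not scored.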

Test [8] is described as follows: Tanguay_ZF_120hpf_NC_legacy: (Legacy) Oregon State University Tanguay Lab 120 Hour Post-fertilization zebrafish Assay for Notochord and Tail Malformation (AID 2283656). Put shortly:
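Binary scoring of notochord distortion by brightfield microscopy; embryos dying were not scored. Wild-type Tropical 5D embryos, chorion removed, exposed singly and statically from 6 to 120 hpf, 28C, sealed, 0.64% DMSO.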

Read-out in test [9]: xenobiotic metabolism (CYP1A1), CYP1A1 (gene 1543)
Briefly: CLD_CYP1A1_6hr: CellzDirect (CLD) Gene Expression Assay for xenobiotic metabolism (CYP1A1) at 6 hours (AID 2283661).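 As to AC50: potency for transcript induction above DMSO vehicle baseline.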 In outline:
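Read-out 6 h post-dose: qNPA chemiluminescent quantitation of transcript induction against 0.2% DMSO. Cells were cultured primary human hepatocytes from two separate donor preparations; phase-contrast morphology annotated apparent cytotoxicity.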

A short description of test [10]: Tanguay_ZF_120hpf_PFIN_legacy: (Legacy) Oregon State University Tanguay Lab 120 Hour Post-fertilization zebrafish Assay for Pectoral Fin Malformation (AID 2283648).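 Also: each larva judged yes or no for fin defect by brightfield with dead larvae skipped.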 In outline:
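Binary pectoral fin malformation call at 120 hpf by brightfield microscopy; 5D wild-type zebrafish, chorion removed at 4 hpf, one embryo per well from 6 hpf, static exposure at 28C; DMSO (0.64% final) as baseline.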

A short description of test [11]: Tanguay_ZF_120hpf_TRUN_legacy: (Legacy) Oregon State University Tanguay Lab 120 Hour Post-fertilization zebrafish Assay for Truncated Body (AID 2283655). Put shortly: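 Binary presence/absence of truncated body is recorded at 120 hpf by brightfield, with non-mortality endpoints skipped after death. Exposure is static from 6 hpf in sealed dark plates at 28C, using dechorionated wild-type zebrafish, 0.64% DMSO.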

Read-out in test [12]: Broad substrate specificity ATP-binding cassette transporter ABCG2 (Homo sapiens) (UniProt Q9UNQ0)
Briefly: CLD_ABCG2_6hr: CellzDirect (CLD) Gene Expression Assay for ABC Transporter (ABCG2) at 6 hours (AID 2283660). Put shortly: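 ABCG2 mRNA induction measured by qNPA chemiluminescence in human primary hepatocyte cultures, 6 h post-dose. Chemicals tested at several concentrations against a 0.2% DMSO vehicle; positive-direction fit relative to DMSO.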

Read-out in test [13]: ABC Transporter (ABCB1), ABCB1 (gene 5243)
As to the kind of experiment: CLD_ABCB1_6hr: CellzDirect (CLD) Gene Expression Assay for ABC Transporter (ABCB1) at 6 hours (AID 2283659).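 Also: hits raise ABCB1 transcript above the DMSO vehicle baseline.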 Put shortly: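 ABCB1 transcript measured by quantitative nuclease protection assay, chemiluminescent read-out, 6 h after dosing human hepatocyte cultures (0.2% DMSO vehicle, daily redosing). Activity fitted as increase over DMSO baseline; cytotoxicity flagged by phase-contrast morphology.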

Read-out in test [14]: xenobiotic metabolism (CYP1A2), CYP1A2 (gene 1544)
Briefly: CLD_CYP1A2_6hr: CellzDirect (CLD) Gene Expression Assay for xenobiotic metabolism (CYP1A2) at 6 hours (AID 2283663). In outline: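 mRNA levels quantified by quantitative nuclease protection assay with chemiluminescence, 6 h after dosing human primary hepatocyte cultures (two donors) across several concentrations, vehicle 0.2% DMSO. Induction fitted upward versus DMSO; phase-contrast cytotoxicity annotated.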

Read-out in test [15]: solute carrier (SLC22A6), SLC22A6 (gene 9356)
Briefly: LTEA_HepaRG_SLC22A6: Life Technologies and Expression Analysis (LTEA) Assay for solute carrier (SLC22A6) using HepaRG (AID 2283653; active = hit-call score of the fitted dose curve at least 0.9, where 1 is the maximum; inactive = score below 0.9). The conditions noted are these: mRNA level, 48 h; actives raise or lower the signal. Put shortly:
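SLC22A6 transcript was measured by TaqMan qRT-PCR, normalized to three housekeeping genes, after 48 h duplicate exposure of HepaRG cells (100 uM top, half-log steps, 0.5% DMSO); bidirectional fit against vehicle.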

Read-out in test [16]: matrix metalloproteinase-1 (MMP1), MMP1 (gene 4312)
Briefly: LTEA_HepaRG_MMP1: Life Technologies and Expression Analysis (LTEA) Assay for matrix metalloproteinase-1 (MMP1) using HepaRG (AID 2283658; active = hit-call score of the fitted dose curve at least 0.9, where 1 is the maximum; inactive = score below 0.9). The conditions noted are these: mRNA level, 48 h; actives raise or lower the signal. In outline:
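qRT-PCR (TaqMan, Fluidigm arrays) of MMP1 transcript, normalized against three housekeeping genes and fitted in both directions relative to 0.5% DMSO vehicle. Human HepaRG cultures received duplicate 48 h exposures across 8 points, highest 100 uM with half-log steps.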

Read-out in test [17]: kallikrein-3 (KLK3), KLK3 (gene 354)
Briefly: LTEA_HepaRG_KLK3: Life Technologies and Expression Analysis (LTEA) Assay for kallikrein-3 (KLK3) using HepaRG (AID 2283652; active = hit-call score of the fitted dose curve at least 0.9, where 1 is the maximum; inactive = score below 0.9). Particulars: mRNA level, 48 h; actives raise or lower the signal. In outline:
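KLK3 transcript levels were measured by TaqMan qRT-PCR with normalisation to three housekeeping genes. HepaRG cultures received chemicals for 48 h at up to 100 uM (half-log, 8 points, 0.5% DMSO vehicle), fitted in both directions against DMSO.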

For test [18], the system named is Thyroperoxidase (TPO), gene 54314. As to the kind of experiment: CCTE_Simmons_AUR_rTPO: CCTE's Amplex UltraRed Assay for Thyroperoxidase (TPO) Inhibition, Simmons Lab (AID 2283662). In outline: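 Rat thyroid microsomes (5 ug protein) with 25 uM Amplex UltraRed and 300 uM H2O2 in 200 mM phosphate buffer, 30 min at 37C in dark; fluorescence 544/590 nm. Eight concentrations, 5 nM–87.5 uM final, 0.5% DMSO, triplicate biological replicates.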

Test [19] is described as follows: Tanguay_ZF_120hpf_SOMI_legacy: (Legacy) Oregon State University Tanguay Lab 120 Hour Post-fertilization zebrafish Assay for Somite Malformation (AID 2283647). Put shortly: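 Binary somite-defect scoring at 120 hpf, omitted for embryos that died, in wild-type (Tropical 5D) zebrafish with chorion removed by pronase at 4 hpf; static exposure began 6 hpf, single embryos per well, 28C, 0.64% DMSO; fitted positive versus DMSO.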

Molecules are shown by their SMILES. Results filed as inconclusive are left out. Activity calls are given as the source filed them. The calls were made as follows, unless noted: active = hit-call score of the fitted dose curve at least 0.9, where 1 is the maximum; inconclusive = response in the unintended direction; inactive = score below 0.9.

Sequence of Broad substrate specificity ATP-binding cassette transporter ABCG2 (Homo sapiens) (Q9UNQ0 whole entry, looked up): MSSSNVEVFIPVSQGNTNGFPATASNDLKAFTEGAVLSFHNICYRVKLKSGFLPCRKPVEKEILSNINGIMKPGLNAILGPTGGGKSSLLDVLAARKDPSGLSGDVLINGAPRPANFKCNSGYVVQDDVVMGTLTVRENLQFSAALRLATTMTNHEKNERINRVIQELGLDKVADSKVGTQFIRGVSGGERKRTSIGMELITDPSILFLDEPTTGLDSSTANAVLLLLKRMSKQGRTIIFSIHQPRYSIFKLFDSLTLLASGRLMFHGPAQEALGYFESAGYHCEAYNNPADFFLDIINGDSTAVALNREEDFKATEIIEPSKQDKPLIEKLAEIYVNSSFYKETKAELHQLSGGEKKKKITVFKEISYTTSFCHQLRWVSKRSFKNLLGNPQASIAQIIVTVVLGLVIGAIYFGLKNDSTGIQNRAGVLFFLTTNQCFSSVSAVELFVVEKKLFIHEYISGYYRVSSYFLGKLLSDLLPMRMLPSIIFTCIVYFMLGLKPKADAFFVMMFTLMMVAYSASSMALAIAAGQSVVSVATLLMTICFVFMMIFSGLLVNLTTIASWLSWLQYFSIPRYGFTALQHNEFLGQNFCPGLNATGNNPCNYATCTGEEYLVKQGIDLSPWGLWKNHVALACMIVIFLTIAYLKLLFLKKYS

Consider `FC(F)C(F)(F)OCC(Cn1cncn1)c1ccc(Cl)cc1Cl` (stereo not drawn), for which the AC50 in [1] was 11.7 µM (active); in [2], 47 µM (active); in test [3], 26.1 µM (active); in test [4], 49.2 µM (active); in [5], 49.6 µM (active); in test [6], 17.2 µM (active). Further, the results for the AC50 in test [7] and in test [9] were 18.2 µM (active) and 2.47 µM (active), respectively. Further, the outcome in test [8] was inactive.

In the case of `CCNc1nc(Cl)nc(NC(C)(C)C#N)n1`, the compound was called inactive in test [3], in test [4], in test [5], in [6], in test [7] and in [8].

With `COP(=O)(OC)OC(Br)C(Cl)(Cl)Br` (stereo not drawn), the outcome in test [1], in [2], in test [3], in [10], in test [6] and in test [11] was inactive. The compound was classed as inactive in [8] and in test [12].

`CC1=NNC(=O)N(/N=C/c2cccnc2)C1`: the call in test [1], in test [2], in [3], in [10], in test [4] and in test [6] was inactive. The call in test [7], in test [8] and in test [12] was inactive.

Consider `CC(C1CC1)C(O)(Cn1cncn1)c1ccc(Cl)cc1` (stereo not drawn), for which the AC50 in [1] is 24.7 µM (active); in test [3], 15.1 µM (active); in test [7], 32.6 µM (active); in test [9] it was 0.0103 µM (active). The outcome in [4], in test [5], in [6], in [8], in test [13] and in test [12] was inactive.

Consider `CCCOc1nn(C(=O)NS(=O)(=O)c2ccccc2C(=O)OC)c(=O)n1C`, for which the result in test [1], in test [2], in test [3], in test [4], in test [7] and in test [8] was inactive. In addition, in [12], the result was inactive.

With `CCC(CC)Nc1c([N+](=O)[O-])cc(C)c(C)c1[N+](=O)[O-]`, the call in test [1], in test [2], in [3], in test [4], in [5] and in test [6] was inactive. The result in test [7], in test [8], in test [9] and in [14] was inactive.

As for `CSc1nc(NC(C)C)nc(NC(C)C)n1`, the call in test [1], in [2], in [3], in [4], in test [5] and in test [6] was inactive. In addition, the call in [15], in [7], in [8], in test [16] and in test [12] was inactive.

Turning to `CC1(C(=O)Nc2ccc(O)c(Cl)c2Cl)CCCCC1`, the outcome in test [1], in test [3], in test [4], in test [5], in test [6] and in [17] was inactive. Moreover, the compound was classed as inactive in test [15], in test [7], in test [8], in test [16], in [13] and in test [12]. The outcome in test [18] was inactive.

For the compound `CNc1cnn(-c2cccc(C(F)(F)F)c2)c(=O)c1Cl`, the outcome in test [1], in test [3], in test [19], in test [10], in [4] and in test [5] was inactive. The compound was called inactive in test [6], in test [7], in [11] and in test [12].
